Measurements published in PubChem BioAssay (NCI).
About 83,000 compounds went through this panel and 20% of them were active in at least one assay; those are over-represented in the sample as a whole.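 Cells were grown in 96-well plates and exposed to the test compound at a single concentration for 48 hours; results are reported as percent growth, with values below 10 considered active.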 The source made the active and inactive calls.

How the values were obtained:
Assay in all cases: NCI-60 one-dose screen, 48 h (100 = growth as untreated, 0 = no growth, -100 = all killed)
Details in all cases: 10 µM
SN12C renal = system: SN12C renal
UO-31 renal = system: UO-31 renal
TK-10 renal = system: TK-10 renal
ACHN renal = system: ACHN renal
CAKI-1 renal = system: CAKI-1 renal
A498 renal = system: A498 renal
CCRF-CEM leukemia = system: CCRF-CEM leukemia
MOLT-4 leukemia = system: MOLT-4 leukemia
EKVX NSCLC = system: EKVX NSCLC
SR leukemia = system: SR leukemia

Measured: growth

CN(C)c1ccc(N=C2C=CC(=O)c3ccccc32)cc1
inactive: SN12C renal 55.4% | UO-31 renal 48.8% | TK-10 renal 111% | ACHN renal 79.5% | CAKI-1 renal 80.9% | A498 renal 91.3% | CCRF-CEM leukemia 70.5% | MOLT-4 leukemia 77.6%

O=C(Nc1ccc(Cl)c([N+](=O)[O-])c1)Nc1nc2ccccc2s1
inactive: EKVX NSCLC 76.3% | SN12C renal 65.1% | TK-10 renal 112% | ACHN renal 81.8% | A498 renal 85.7% | CCRF-CEM leukemia 49.2% | MOLT-4 leukemia 79.7% | SR leukemia 113%

CN(C)CCS(=O)(=O)CCN(C)C
inactive: SN12C renal 97.2% | UO-31 renal 113% | TK-10 renal 103% | ACHN renal 107% | CAKI-1 renal 112% | A498 renal 96% | CCRF-CEM leukemia 102% | MOLT-4 leukemia 104%

Cc1cc(Nc2ccc(Cl)cc2)nc(NCCCNc2ccnc3cc(Cl)ccc23)n1
active: SN12C renal -75.9% | UO-31 renal -40.1% | TK-10 renal -74.7% | ACHN renal -81.1% | CAKI-1 renal -36.3% | CCRF-CEM leukemia -22.7% | MOLT-4 leukemia -47.7%
inactive: A498 renal 12.7%

COc1ccccc1/C=C/C(=O)c1ccccc1
inactive: EKVX NSCLC 98.6% | SN12C renal 91.6% | TK-10 renal 104% | ACHN renal 84.2% | A498 renal 108% | CCRF-CEM leukemia 29% | MOLT-4 leukemia 46% | SR leukemia 10.5%

Nc1ccccc1NC(=O)CCCCC(=O)Nc1ccc2c(c1)/C(=C/c1ccc[nH]1)C(=O)N2
active: A498 renal -5.06%
inactive: SN12C renal 66.9% | UO-31 renal 72.2% | TK-10 renal 68.2% | ACHN renal 92.7% | CAKI-1 renal 81.6% | CCRF-CEM leukemia 50.7% | MOLT-4 leukemia 47.7% | SR leukemia 62.7%

COc1cc(NC(=O)CCSc2nc3ccc(C)cc3c(=O)n2Cc2ccccc2)cc(OC)c1OC
inactive: SN12C renal 89.5% | UO-31 renal 71.2% | TK-10 renal 96.1% | ACHN renal 53.3% | CAKI-1 renal 65.1% | A498 renal 77.6% | CCRF-CEM leukemia 105% | MOLT-4 leukemia 103% | SR leukemia 95.3%

COc1ccc(/C=C2/CN(CCC#N)C/C(=C\c3ccc(OC)cc3)C2=O)cc1
active: SN12C renal -57% | UO-31 renal -43.8% | ACHN renal 8.83% | CAKI-1 renal -19.4% | CCRF-CEM leukemia 0.103% | MOLT-4 leukemia 3.59% | SR leukemia -2.63%
inactive: TK-10 renal 16.2% | A498 renal 56.3%

O=C1/C(=C\c2ccccc2)CN(C(=O)c2ccccc2F)C/C1=C\c1ccccc1
inactive: UO-31 renal 12.4% | TK-10 renal 53.8% | CAKI-1 renal 30.4% | A498 renal 45%
active: SN12C renal 6.12% | ACHN renal -3.34% | CCRF-CEM leukemia -7.33% | MOLT-4 leukemia -4.02% | SR leukemia -35.1%

CN(C)c1ccc(/C=C/C=N/NC(=O)c2cc(O)c(O)c(O)c2)cc1
inactive: SN12C renal 105% | UO-31 renal 65.9% | TK-10 renal 101% | ACHN renal 76.8% | CAKI-1 renal 93.4% | A498 renal 88.1% | CCRF-CEM leukemia 16.1% | MOLT-4 leukemia 48% | SR leukemia 32.9%

COc1ccc(-c2nn(-c3cccc(NC(=O)Nc4ccccc4)c3)cc2-c2ccncc2)cc1Cl
active: UO-31 renal -39.9% | CAKI-1 renal -7.47% | MOLT-4 leukemia -2.67% | SR leukemia -6.06%
inactive: SN12C renal 31.4% | TK-10 renal 28.1% | ACHN renal 34.8% | A498 renal 32.2% | CCRF-CEM leukemia 11.9%

CSc1nn(-c2ccccc2)c2ncnc(Oc3ccc(C)cc3)c12
inactive: SN12C renal 88.8% | UO-31 renal 84.4% | TK-10 renal 94.2% | ACHN renal 76% | CAKI-1 renal 84.8% | A498 renal 67.8% | CCRF-CEM leukemia 90.5% | MOLT-4 leukemia 94.9% | SR leukemia 91.8%

N#CCCN1C/C(=C/c2ccccc2)C(=O)/C(=C/c2ccccc2)C1
inactive: SN12C renal 25.3% | UO-31 renal 51.6% | TK-10 renal 95.6% | CAKI-1 renal 19.1% | A498 renal 106%
active: ACHN renal 8.94% | CCRF-CEM leukemia -1.14% | MOLT-4 leukemia 4.56% | SR leukemia -2.02%

Fc1ccc2nc(-c3nc(-c4ccccc4)n4ccccc34)[nH]c2c1
active: UO-31 renal -32.9% | TK-10 renal -30.2% | CAKI-1 renal -0.279% | A498 renal -16.8%
inactive: SN12C renal 16.9% | ACHN renal 10.1% | CCRF-CEM leukemia 53.3% | MOLT-4 leukemia 39.8% | SR leukemia 38%

COc1cc(Cl)cc(-c2nn(-c3cccc(NC(=O)Nc4ccc(Cl)c(C(F)(F)F)c4)c3)cc2-c2ccncc2)c1
inactive: SN12C renal 13.8% | UO-31 renal 11.1% | TK-10 renal 37.5%
active: ACHN renal 8.78% | CAKI-1 renal 9.38% | A498 renal -9.18% | CCRF-CEM leukemia 1.88% | MOLT-4 leukemia -9.68% | SR leukemia -27.5%

Cc1ccc(S(=O)(=O)Oc2ccc3c4c(c(=O)oc3c2)CCCCC4)cc1
active: SR leukemia 2.57%
inactive: SN12C renal 66.2% | UO-31 renal 64.6% | TK-10 renal 74.3% | ACHN renal 78.7% | CAKI-1 renal 59.6% | A498 renal 61.8% | CCRF-CEM leukemia 43% | MOLT-4 leukemia 42.2%

COc1ccc(-c2nc(-c3nc4ccc(Cl)cc4[nH]3)c3ccccn23)cc1
inactive: SN12C renal 52.7% | CCRF-CEM leukemia 82.7% | MOLT-4 leukemia 74.4% | SR leukemia 40.3%
active: UO-31 renal -24.8% | TK-10 renal -12.1% | ACHN renal 0.296% | CAKI-1 renal -13% | A498 renal -3.43%

CCCCCCN1C(=O)C2=C(c3ccc(Cl)cc3)Nc3c(c(C)nn3-c3ccccc3)C2c2ccccc21 (stereo not drawn)
inactive: SN12C renal 91.2% | UO-31 renal 79.2% | TK-10 renal 107% | ACHN renal 97.1% | CAKI-1 renal 74.5% | A498 renal 87.5% | CCRF-CEM leukemia 85.8% | MOLT-4 leukemia 73.4% | SR leukemia 76.3%

COc1cc(Cl)cc(-c2nn(-c3cccc(NC(=O)c4ccc(N5CCOCC5)c(C(F)(F)F)c4)c3)cc2-c2ccncc2)c1
inactive: SN12C renal 79.8% | UO-31 renal 40.7% | TK-10 renal 90.6% | ACHN renal 50.1% | CAKI-1 renal 46.7% | A498 renal 31.5% | CCRF-CEM leukemia 31.7% | MOLT-4 leukemia 38.3% | SR leukemia 18.4%

Cc1ccc(C(=O)N2C/C(=C/c3ccc(F)cc3)C(=O)/C(=C/c3ccc(F)cc3)C2)cc1
inactive: SN12C renal 92.4% | UO-31 renal 64.3% | TK-10 renal 102% | ACHN renal 103% | CAKI-1 renal 81.3% | A498 renal 93.5% | CCRF-CEM leukemia 63.1% | MOLT-4 leukemia 71.6% | SR leukemia 20.4%

N#CCCN1C/C(=C/c2ccc(Br)cc2)C(=O)/C(=C/c2ccc(Br)cc2)C1
active: SN12C renal -51.2% | UO-31 renal -91.3% | TK-10 renal -29.1% | ACHN renal -53.5% | CAKI-1 renal -7.84% | A498 renal -39.7% | CCRF-CEM leukemia -5.67% | MOLT-4 leukemia 2.26% | SR leukemia -17.3%

N#CCCN1C/C(=C/c2ccc(Cl)cc2)C(=O)/C(=C/c2ccc(Cl)cc2)C1
active: SN12C renal -74.8% | UO-31 renal -95.5% | TK-10 renal -40.9% | ACHN renal -70.7% | CAKI-1 renal -9.22% | A498 renal -68.4% | CCRF-CEM leukemia -3.01% | MOLT-4 leukemia -11.7% | SR leukemia -17.5%

Cc1c(Cl)cccc1NC(=O)c1sc2nc3c(cc2c1N)C(=O)CCC3
active: A498 renal -19% | CCRF-CEM leukemia 7.08% | MOLT-4 leukemia 6.7% | SR leukemia 2.96%
inactive: SN12C renal 30.8% | UO-31 renal 33.3% | TK-10 renal 74.3% | ACHN renal 39.4% | CAKI-1 renal 23.9%

COc1ccc(OC)c(NC(=O)c2sc3nc4c(cc3c2N)C(=O)CCC4)c1
inactive: SN12C renal 95.5% | UO-31 renal 84.7% | TK-10 renal 98% | ACHN renal 106% | CAKI-1 renal 86.3% | CCRF-CEM leukemia 84.4% | MOLT-4 leukemia 93.1% | SR leukemia 73.7%
active: A498 renal 3.5%

COc1ccc(/C=C/C(C)=N/OCC(=O)O)cc1
inactive: SN12C renal 105% | UO-31 renal 95.9% | TK-10 renal 87.5% | ACHN renal 106% | CAKI-1 renal 106% | A498 renal 72.8% | CCRF-CEM leukemia 95.7% | MOLT-4 leukemia 86.8% | SR leukemia 93.4%

Clc1ccc(Sc2nc(NC3CC3)nc(Sc3ccc(Cl)cc3)n2)cc1
inactive: SN12C renal 88.5% | UO-31 renal 62.3% | TK-10 renal 112% | ACHN renal 84.6% | CAKI-1 renal 51.9% | A498 renal 83.9% | CCRF-CEM leukemia 76.4% | MOLT-4 leukemia 43.8% | SR leukemia 67.3%

C/C(N)=C(\C#N)C(=O)c1ccccc1
inactive: SN12C renal 106% | UO-31 renal 86.4% | TK-10 renal 106% | ACHN renal 105% | CAKI-1 renal 107% | A498 renal 91.5% | CCRF-CEM leukemia 102% | MOLT-4 leukemia 110% | SR leukemia 112%
